According to PubChem BioAssay (NCATS):
Results filed as inconclusive are left out. Entries that show only a call come without a potency. The source made the active and inactive calls. Unless noted, calls come from the whole dose curve.

Tests used:
[1] = qHTS for Inhibitors of the Functional Ribonucleoprotein Complex (vRNP) of Lassa (LASV) Arenavirus: Viability assay - alamar blue signal for LASV Primary Screen (AID 1347083; calls by dose curve; tested in HEK293 reporter line; note: nearly all actives have a fitted effect of over 80% in size; note: potency is the fitted concentration of half-maximal effect)
[2] = qHTS for Inhibitors of the Functional Ribonucleoprotein Complex (vRNP) of Lymphocytic Choriomeningitis Arenaviruses (LCMV): Viability assay - alamar blue signal for LCMV Primary Screen (AID 1347085; calls by dose curve; tested in HEK293 reporter line; note: nearly all actives have a fitted effect of over 80% in size; note: potency is the fitted concentration of half-maximal effect)
[3] = Cytotoxicity counterscreen for inhibitors of SARS-CoV-2 cell entry (AID 1645845); note: nearly all actives have a fitted effect of over 50% in size
How it was run: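 HEK293-ACE2 cells (Expi293F stably expressing human ACE2) seeded overnight, then compound for 1 h plus 48 h at 37C. Viability as ATP content by luminescence; normalized to wells with cells and media-only wells.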

[4] = Primary qHTS to identify inhibitors of SARS-CoV-2 cell entry (AID 1645846); settings: activity change, negative = inhibition: at 57.1 µM (top of the series) unless noted; note: nearly all actives have a fitted effect of over 45% in size; note: potency is the fitted concentration of half-maximal effect
How it was run: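 Entry measured by luciferase signal 48 h after adding SARS-CoV-2-S pseudotyped MLV particles to HEK293-ACE2 cells preincubated 1 h with compounds. Normalisation: bald particles and spike particles.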

[5] = biological target: Alpha-galactosidase (Coffea arabica) (UniProt Q42656); experiment: Counterscreen for Glucocerebrosidase Inhibitors: qHTS Assay for Coffee Bean alpha-Galactosidase at pH 4.5 (AID 957; active = well fitted curve in the direction sought with a large enough effect; an effect the other way counts as inactive or inconclusive)
Sequence of Alpha-galactosidase (Coffea arabica) (Q42656 whole entry, looked up): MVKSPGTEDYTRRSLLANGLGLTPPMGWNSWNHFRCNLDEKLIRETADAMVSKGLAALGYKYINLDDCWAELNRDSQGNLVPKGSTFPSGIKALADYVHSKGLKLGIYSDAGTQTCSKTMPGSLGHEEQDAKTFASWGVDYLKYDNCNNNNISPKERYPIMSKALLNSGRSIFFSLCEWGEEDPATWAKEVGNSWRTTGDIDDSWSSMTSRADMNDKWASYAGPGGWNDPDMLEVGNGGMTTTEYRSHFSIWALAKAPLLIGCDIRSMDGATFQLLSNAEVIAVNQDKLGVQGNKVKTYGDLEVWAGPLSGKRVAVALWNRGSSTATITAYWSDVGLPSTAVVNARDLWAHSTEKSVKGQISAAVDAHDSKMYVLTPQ
How it was run: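 Green coffee bean enzyme (2 nM final) was incubated with compounds (0.7 nM to 77 uM) and 4-methylumbelliferyl alpha-D-galactopyranoside (80 uM final) in 50 mM citric acid, 0.005% Tween-20, pH 4.5, 20 min at room temperature; AC50 from Hill fits.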

[6] = biological target: Alpha-galactosidase (Coffea arabica) (UniProt Q42656); experiment: Counterscreen for Glucocerebrosidase Inhibitors: qHTS Assay for Coffee Bean alpha-Galactosidase at pH 5.9 (AID 998; active = well fitted curve in the direction sought with a large enough effect; an effect the other way counts as inactive or inconclusive)
How it was run: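 Green coffee bean enzyme (2 nM) with 4-methylumbelliferyl alpha-D-galactopyranoside (80 uM) in 50 mM citric acid, 0.005% Tween-20, pH 5.9, 20 min at room temperature; compounds 0.7 nM–77 uM. Stopped at pH 10, fluorescence Ex365/Em440; Hill-fit AC50.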

[7] = Validation screen for inhibitors of Lassa infection (AID 463096)
[8] = Primary qHTS for Huh7 cytotoxicity: counterscreen for inhibitors of MERS-S pseudotyped particle cell entry (AID 1479147); settings: outcome: dose series up to 57.1 µM unless noted
[9] = Primary qHTS for Vero E6 cytotoxicity: counterscreen for inhibitors of SARS-S pseudo-typed particle cell entry (AID 1479150); settings: outcome: dose series up to 57.1 µM unless noted
[10] = qHTS profiling of the MIPE4 collection as inhibitors of Plasmodium falciparum (3D7) proliferation (AID 743344; call rule not given here); settings: P. falciparum 3D7 in erythrocytes, SYBR Green DNA fluorescence, 72 h; at 28.5 µM (top of the series) unless noted
How it was run: (§1)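 Erythrocytes infected with P. falciparum (0.3% parasitemia, 2.5% hematocrit) incubated with compounds 72 h at 37 C, 5% CO2. Lysis with saponin/Triton buffer containing SYBR Green I, overnight at room temperature in the dark; DNA fluorescence (485/535 nm) normalised to 0.29 uM artemisinin and DMSO.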

[11] = qHTS profiling of the MIPE4 collection as inhibitors of Plasmodium falciparum (DD2) proliferation (AID 743345; call rule not given here); settings: P. falciparum Dd2 in erythrocytes, SYBR Green DNA, 72 h; at 28.5 µM (top of the series) unless noted
How it was run: as §1

[12] = qHTS profiling of the MIPE4 collection as inhibitors of Plasmodium falciparum (DD2) proliferation (Rep 2) (AID 743346; call rule not given here); settings: P. falciparum Dd2 in erythrocytes, SYBR Green DNA, 72 h; at 28.5 µM (top of the series) unless noted
How it was run: as §1

[13] = Confirmatory qHTS to identify inhibitors of SARS-CoV-2 cell entry (AID 1645844); note: potency is the fitted concentration of half-maximal effect; nearly all actives have a fitted effect of over 45% in size
How it was run: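 HEK293-ACE2 cells were pretreated 1 h with compound, then infected with MLV-based pseudoparticles bearing C-terminally truncated Wuhan-Hu-1 spike for 48 h at 37C; luciferase luminescence normalized to spike PP and bald PP wells.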

[14] = VSVG counterscreen qHTS to identify inhibitors of SARS-CoV-2 cell entry (AID 1645847); note: potency is the fitted concentration of half-maximal effect; nearly all actives have a fitted effect of over 65% in size
How it was run: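 Luminescence read after 48 h infection at 37 C with VSV-G-pseudotyped MLV particles, following 1 h compound exposure of Expi293F cells stably expressing human ACE2; scaled between bald particle and VSV-G particle wells.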

[15] = Primary qHTS for inhibitors of SARS-S pseudo-typed particle cell entry (AID 1479145); note: nearly all actives have a fitted effect of over 45% in size
[16] = Primary qHTS for inhibitors of MERS-S pseudo-typed particle cell entry (AID 1479149); note: nearly all actives have a fitted effect of over 60% in size
[17] = Confirmatory qHTS for VERO E6 Cytotoxicity Assay: Counterscreen for SARS-CoV-2 CPE Assay (AID 1508605); note: nearly all actives have a fitted effect of over 60% in size; note: potency is the fitted concentration of half-maximal effect
[18] = Confirmatory qHTS for activators (rescue) of SARS-CoV-2 Cytopathic Effect (CPE) (AID 1508606); note: nearly all actives have a fitted effect of over 70% in size
[19] = Inducers of the Endoplasmic Reticulum Stress Response (ERSR) in human glioma: Validation (AID 504836; active = well fitted curve in the direction sought with a large enough effect; an effect the other way counts as inactive or inconclusive)
How it was run: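 Stably transfected U87-MG glioma cells carrying a GRP78-based luciferase sensor; 16 h compound incubation. Luminescence end-point read 10 min after Bright-Glo addition at room temperature.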

[20] = Quantitative high throughput screen for delayed death inhibitors of the malarial parasite plastid, 48 hour incubation (AID 488752; active = well fitted curve in the direction sought with a large enough effect; an effect the other way counts as inactive or inconclusive; note: nearly all actives have a fitted effect of over 65% in size)
How it was run: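 Erythrocytes infected with P. falciparum carrying an integrated firefly luciferase reporter (2% hematocrit, 0.1% parasitemia final) were exposed to compounds in RPMI 1640/0.5% Albumax for 48 h at 37 C, 5% CO2. Growth inhibition was scored as reduced luminescence.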

[21] = biological target: Peroxisome proliferator-activated receptor delta (Homo sapiens) (UniProt Q03181); experiment: qHTS assay for small molecule agonists of peroxisome proliferator-activated receptor delta signaling (AID 588534)
Sequence of Peroxisome proliferator-activated receptor delta (Homo sapiens) (Q03181 whole entry, looked up): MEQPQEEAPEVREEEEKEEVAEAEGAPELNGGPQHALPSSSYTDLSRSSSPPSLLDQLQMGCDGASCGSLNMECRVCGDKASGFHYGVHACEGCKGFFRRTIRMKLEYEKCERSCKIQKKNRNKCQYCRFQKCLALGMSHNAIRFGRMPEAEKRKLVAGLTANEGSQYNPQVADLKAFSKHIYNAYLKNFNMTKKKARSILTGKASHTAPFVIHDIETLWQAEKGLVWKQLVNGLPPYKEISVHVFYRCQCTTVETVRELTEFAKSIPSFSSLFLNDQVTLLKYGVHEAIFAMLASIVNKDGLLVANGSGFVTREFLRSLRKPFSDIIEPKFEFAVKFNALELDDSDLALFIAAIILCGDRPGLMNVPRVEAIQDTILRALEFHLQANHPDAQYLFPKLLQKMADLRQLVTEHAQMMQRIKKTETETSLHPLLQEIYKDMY
How it was run: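 Cell-based beta-lactamase reporter assay run in agonist mode: cells seeded and incubated 5 hrs at 37 C, compounds added and incubated 18 hrs at 37 C. CCF4 dye fluorescence read after 2 hrs at RT; EC50 and efficacy from Hill fits.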

## O=C(CC12CC3CC(CC(C3)C1)C2)Nc1cccc2nc(NCCNCCO)ccc12
[1]
  Potency: 21.7 µM (active)
[2]
  Potency: 24.3 µM (active)
[3]
  Potency: inactive

## COc1ccc(-c2nc(N3CCOCC3)c3sc(CN(C)c4ncc(C(=O)NO)cn4)cc3n2)cn1
[1]
  Potency: 0.193 µM (active)
[2]
  Potency: 0.122 µM (active)
[4]
  Potency: inactive

## CC(C)NC[C@@H](O)COc1cccc2ccccc12
[5]
  outcome: inactive
[6]
  outcome: inactive
[7]
  Potency: inactive
[1]
  Potency: inactive
[2]
  Potency: inactive
[8]
  outcome: inactive
[9]
  outcome: inactive
[3]
  Potency: inactive
[4]
  activity change, negative = inhibition: -4.9%

## CC[C@H](CC[C@@H](C)[C@H]1CC[C@H]2[C@@H]3CC=C4C[C@@H](O)CC[C@]4(C)[C@@H]3CC[C@]12C)C(C)C
[10]
  parasite growth, % of DMSO control: 94%
[11]
  parasite growth remaining, % of DMSO control (lower = more inhibition): 101%
[12]
  parasite growth, % of control (lower = inhibition): 179%
[1]
  Potency: 8.63 µM (active)
[2]
  Potency: 2.43 µM (active)

## COc1cc([C@@H]2c3cc4c(cc3[C@@H](O[C@@H]3O[C@@H]5CO[C@@H](C)O[C@@H]5[C@H](O)[C@@H]3O)[C@H]3COC(=O)[C@H]23)OCO4)cc(OC)c1O
[1]
  Potency: 2.17 µM (active)
[2]
  Potency: 2.17 µM (active)
[8]
  outcome: inactive
[9]
  outcome: inactive
[13]
  Potency: 0.541 µM (active)
[14]
  Potency: 0.383 µM (active)

## C[C@H](NCc1ccc(OCc2cccc(F)c2)cc1)C(N)=O
[1]
  Potency: 21.7 µM (active)
[2]
  Potency: 38.5 µM (active)
[15]
  Potency: inactive
[8]
  outcome: inactive
[16]
  Potency: inactive
[9]
  outcome: inactive

## COc1ccc(F)c(F)c1C(=O)c1cnc(NC2CCN(S(C)(=O)=O)CC2)nc1N
[1]
  Potency: 2.73 µM (active)
[2]
  Potency: 6.11 µM (active)
[13]
  Potency: 0.0681 µM (active)
[4]
  activity change, negative = inhibition: -92.2%
[14]
  Potency: 0.0681 µM (active)

## c1cncc(CN2CCC(n3ncc4c(N5CCOCC5)nc(-c5ccc6[nH]ccc6c5)nc43)CC2)c1
[1]
  Potency: 1.22 µM (active)
[2]
  Potency: 2.43 µM (active)
[17]
  Potency: 2.51 µM (active)
[18]
  Potency: inactive

## CC(C(=O)O)c1ccc(C(=O)c2cccs2)cc1 (stereo not given)
[1]
  Potency: inactive
[2]
  Potency: inactive
[15]
  Potency: inactive
[8]
  outcome: inactive
[16]
  Potency: inactive
[9]
  outcome: inactive
[4]
  Potency: inactive

## COc1cc(/C=C(\C#N)C(=O)Nc2nnc(C(F)(F)F)s2)ccc1OCc1ccc(C(F)(F)F)cc1C(F)(F)F
[19]
  outcome: inactive
[1]
  Potency: inactive
[2]
  Potency: inactive
[3]
  Potency: inactive
[4]
  Potency: inactive

## Cc1c(C(N)=O)cc([N+](=O)[O-])cc1[N+](=O)[O-]
[1]
  Potency: inactive
[2]
  Potency: inactive
[15]
  Potency: inactive
[8]
  outcome: inactive
[16]
  Potency: inactive
[9]
  outcome: inactive
[3]
  Potency: inactive

## CC(=O)OCC(=O)[C@@]12OC(C)(C)O[C@@H]1C[C@H]1[C@@H]3C[C@H](F)C4=CC(=O)C=C[C@]4(C)[C@@]3(F)[C@@H](O)C[C@@]12C
[1]
  Potency: inactive
[2]
  Potency: inactive
[15]
  Potency: inactive
[8]
  outcome: inactive
[16]
  Potency: inactive
[9]
  outcome: inactive
[3]
  Potency: inactive
[4]
  Potency: inactive

## Nc1nc(N)c(N=O)c(OCC2CCCCC2)n1
[19]
  outcome: inactive
[1]
  Potency: 15.3 µM (active)
[2]
  Potency: 21.7 µM (active)
[3]
  Potency: inactive
[4]
  activity change, negative = inhibition: -7.15%

## CC(C)NCC(O)COc1cccc2ccccc12 (stereo not given)
[7]
  Potency: inactive
[20]
  Potency: inactive
[19]
  outcome: inactive
[21]
  Potency: inactive
[1]
  Potency: inactive
[2]
  Potency: inactive

## C[C@@]1(C(=O)Nc2ccc(F)nc2)CCCN1c1nc(Nc2cc(C3CC3)[nH]n2)c2cccn2n1
[1]
  Potency: 6.11 µM (active)
[2]
  Potency: 1.37 µM (active)
[13]
  Potency: 0.171 µM (active)
[3]
  Potency: inactive
[14]
  Potency: 2.71 µM (active)

## Cc1cnc(NC(=O)Nc2cc(Br)c(C)cc2OC[C@@H]2CNCCO2)cn1
[1]
  Potency: 2.43 µM (active)
[2]
  Potency: 10.9 µM (active)
[4]
  Potency: 10 µM (active)

## Cc1nc2c([nH]1)CCN(C(=O)c1ccc(NC(=O)c3ccccc3-c3ccccc3)cc1)c1ccccc1-2
[1]
  Potency: inactive
[2]
  Potency: inactive
[8]
  outcome: inactive
[9]
  outcome: inactive
[3]
  Potency: inactive

## COc1cc(C(=O)NC2CCN(C)CC2)ccc1Nc1ncc2c(n1)N(C1CCCC1)CCC(=O)N2C(C)C
[1]
  Potency: 27.3 µM (active)
[2]
  Potency: 15.3 µM (active)
[4]
  Potency: 31.6 µM (active)

## O=C(N[C@@H](c1ccccc1)[C@@H]1CCCCN1)c1cccc(C(F)(F)F)c1Cl
[1]
  Potency: 0.0243 µM (active)
[2]
  Potency: 0.0086 µM (active)
[17]
  Potency: inactive
[3]
  Potency: inactive

## CC(C)NC[C@H](O)COc1cccc2ccccc12
[19]
  outcome: inactive
[1]
  Potency: inactive
[2]
  Potency: inactive

## Cc1ncc(-c2ccnc(Nc3ccc(S(C)(=O)=O)cc3)n2)n1C(C)C
[1]
  Potency: 6.85 µM (active)
[2]
  Potency: 13.7 µM (active)
[4]
  activity change, negative = inhibition: -96.5%
